Screening data deposited in PubChem BioAssay by Corson Lab, School of Medicine, Indiana University.
This is one part of a sample in which hits are shown more often than they occur.
FECH inh: human FECH heme synthesis enzyme inhibition; calls only at 10 µM (by protocol); hit rate 3.3% among 20,000; purified FECH, Ni-mesoporphyrin absorbance 550 nm; AID 1671448;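 active = enzyme reaction rate more than 3 SD below the solvent-only control wells on the same plate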;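 note: lower slope than DMSO wells means FECH inhibition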
Target sequence (P22830 whole entry, looked up): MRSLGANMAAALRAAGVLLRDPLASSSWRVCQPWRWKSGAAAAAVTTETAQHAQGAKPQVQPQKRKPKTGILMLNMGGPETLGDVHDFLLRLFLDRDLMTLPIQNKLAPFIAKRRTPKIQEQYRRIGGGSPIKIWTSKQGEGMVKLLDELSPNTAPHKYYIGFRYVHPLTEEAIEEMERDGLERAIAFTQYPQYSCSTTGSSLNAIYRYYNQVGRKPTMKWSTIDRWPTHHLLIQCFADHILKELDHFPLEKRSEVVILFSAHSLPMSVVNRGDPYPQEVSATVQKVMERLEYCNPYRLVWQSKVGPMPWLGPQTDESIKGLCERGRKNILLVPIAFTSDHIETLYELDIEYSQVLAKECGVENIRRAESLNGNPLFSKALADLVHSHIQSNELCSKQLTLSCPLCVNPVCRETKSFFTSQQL
The depositor's hits bear a star; i = inactive; + = active, no number.

SMILES | FECH inh
CNS(=O)(=O)c1ccc(CCc2nn3c(C(C)C)nnc3s2)cc1 | i
CC(C)(C)c1ccc(-c2nc3nc(CNc4ccc(Br)cc4)cc(=O)n3[nH]2)cc1 | i
c1ccc(-c2nccn2CC2CCN(C3CCCC3)CC2)nc1 | i
Cc1cccc(OCC(=O)Nc2cc(C)nn2-c2ncnc3c2cnn3-c2cccc(C)c2C)c1 | i
CCOC(=O)CCc1c(C)nc2nc(CNc3ccc(F)cc3)[nH]n2c1=O | i
COC(=O)c1ccc(OC)c(CN2CCN(Cc3ccc(F)cc3Cl)S2(=O)=O)c1 | i
Cc1ccc(NC(=O)c2cccc(Cl)c2)cc1OCc1cc(=O)n2cccc(C)c2n1 | i
Cc1cccc(C)c1OC1CN(C(=O)C(=O)c2ccco2)C1 | i
C=C(C)CN(CC)C(=O)[C@@H]1C[C@H](NC(=O)C2CCCCC2)CN1C | i
CCc1c(C)nc2ncnn2c1Sc1ccc(NS(=O)(=O)c2ccc(OC)c(OC)c2)cc1 | i
CC(C)NC(=O)c1ccccc1NC(=O)CN1c2ccc(C(C)C)cc2-c2ccccc2S1(=O)=O | i
CCC(C)N(Cc1cccnc1)C(=O)c1ccc2nccn2c1 (stereo unspecified) | i
CCN1CCN(C(=O)CN2c3ccc(C(C)C)cc3-c3ccccc3S2(=O)=O)CC1 | +
COc1ccc(NC(=O)NCCn2c(-c3ccncc3)nc3cccnc32)cc1 | i
COc1ccc(OCC(=O)Nc2cccc(OCc3cc(=O)n4cc(Cl)ccc4n3)c2)cc1 | i
Cc1cc(Nc2ccc(OC(=O)c3ccc(C)c(C)c3)cc2)n2nc(-c3cccnc3)nc2n1 | i
Cc1ccccc1-c1nc2nc(CNc3c(C)cccc3C)cc(=O)n2[nH]1 | i
CCOc1ccc(NC(=O)CN2CCCN(Cc3ccc(OC)cc3)S2(=O)=O)cc1 | i
CC(C)C1CN(C(=O)c2cn(CCN)nn2)CCCN1Cc1ccc(F)cc1 (stereo unspecified) | i
NS(=O)(=O)c1ccc(CCNC(=O)c2cc(-c3ccc(Cl)cc3)on2)cc1 | i
Cc1ccc(NS(=O)(=O)c2ccc(N)c(S(N)(=O)=O)c2)cc1Cl | i
COc1ccc(CNC(=O)CSc2cc(N3CCCCC3)ncn2)cc1 | i
CC(C)CCNC(=O)CN1c2ccc(Br)cc2-c2ccccc2S1(=O)=O | +
COc1ccc(Cl)cc1S(=O)(=O)N1CCN(Cc2nc3cccnc3n2-c2ccccc2)CC1 | i
COc1ccc(OC)c(Nc2nc(NCc3ccccc3)nc3c2cnn3-c2ccccc2)c1 | i
SMILES | FECH inh
COc1ccc(OC)c(S(=O)(=O)NCCn2c(-c3ccccc3)nc3cccnc32)c1 | i
Cc1ccc(N2C(=O)CCS2(=O)=O)cc1S(=O)(=O)N1CCN(c2ccccc2F)CC1 | +
CC(C)CC(=O)Nc1nc2n(n1)C(c1ccc(Cl)cc1)C=C(c1ccc(Cl)cc1)N2 (stereo unspecified) | +
Cc1ccn2c(=O)cc(COc3cccc(NC(=O)COc4ccccc4)c3)nc2c1 | i
Cc1cccc(CN(Cc2ccccc2)C(=O)c2nnc(C)o2)n1 | i
Cc1ccccc1NC(=O)CC(=O)N1CCOCC1CC(=O)O (stereo unspecified) | i
CCc1cc(Sc2ccc(NC(=O)Nc3ccc(Br)cc3)cc2)n2ncnc2n1 | +
CCc1ccc(-n2c(CN3CCN(S(=O)(=O)c4ccc(CC)cc4)CC3)nc3cccnc32)cc1 | +
CCOc1ccccc1NCc1cc(=O)n2[nH]c(NCc3ccccc3Cl)nc2n1 | +
CCC(C)N(Cc1ccsc1)C(=O)c1nc2nc(C)cc(C)n2n1 (stereo unspecified) | i
O=C1CC(Cn2cnc(-c3ccccc3)c2C2CC2)CN1C1CCCC1 (stereo unspecified) | i
Cc1cccc(CN2CCCN(CC(=O)Nc3c(C)cc(C)cc3C)S2(=O)=O)c1 | +
O=c1c(Nc2ccc(Cl)cc2)c(-c2ccc3c(c2)CCCC3)c1=O | i
COc1ccc(NC(C)=O)cc1NC(=O)Cc1csc(NC(=O)Nc2cccc(Cl)c2)n1 | i
CCOC(=O)C1(NC(=O)c2ccc(-n3cnnc3)cc2)CCC1 | i
O=C1CN(Cc2ccc(F)cc2)S(=O)(=O)c2ccccc2N1Cc1ccccc1 | i
CCc1nccc(CN2CCC(CNC(=O)C3CCC(C)CC3)C2)n1 (stereo unspecified) | i
CCOc1ccc(Nc2nc(N3CCCC3)nc3c2cnn3-c2ccccc2)cc1 | i
CC(=O)Nc1nc2n(n1)C(c1c(F)cccc1Cl)C=C(c1ccc(C)cc1)N2 (stereo unspecified) | i
Cc1ccccc1OCC(=O)Nc1ccccc1Sc1c(C)c(C)nc2ncnn12 | +
CSc1cccc(NC(=O)CN2CCN(Cc3ccccc3C)S2(=O)=O)c1 | +
CCc1c(C)nc2ncnn2c1Sc1ccc(NC(=O)Nc2ccc(OC)c(OC)c2)cc1 | i
CCOc1ccc(N(Cc2nc3nc(C)cc(C)n3n2)C(=O)c2cccc(C)c2)cc1 | i
Cc1cccn2c(CC(=O)NC(Cn3ccnc3)C(C)C)cnc12 (stereo unspecified) | i
CC1CCCN(C(=O)c2[nH]cnc2C(=O)NCc2ccccc2)C1 (stereo unspecified) | i
SMILES | FECH inh
c1ccc(C(Cn2ccnc2-c2ccncc2)N2CCCCC2)cc1 (stereo unspecified) | i
CNC(=O)[C@@H]1C[C@@H](N)CN1C(=O)c1cc(F)c(OC)c(F)c1 | i
CN1C(=O)C(CCC(=O)N2CCCOCC2)(Cc2ccccc2)c2ccccc21 (stereo unspecified) | i
CCOc1cc(CNC(=O)c2ccc(CN3C(=O)CCn4nccc43)cc2)ccc1OC | i
CCN(Cc1ccncc1)Cc1cccc(C(=O)Nc2cc(C)nn2C)c1 | i
O=C(Cc1c(Cl)cccc1Cl)N1CCCC(O)(CO)C1 (stereo unspecified) | i
CCC(CC)n1nc(C)cc1NC(=O)CN1CCCCCC1=O | i
CC(=O)NCCc1cn(-c2ccc(-c3ncc(C)cn3)cc2)cn1 | i
CC(=O)N1c2ccc(S(=O)(=O)N3CCCCC3)cc2CC1C(=O)Nc1ccncc1 (stereo unspecified) | i
COCCn1c(CNC(=O)c2ccc(OC)cc2OC)nc2cccnc21 | i
COc1ccccc1C(=O)NCC1=CCN(CC(N)=O)CC1 | i
Cc1cc(NC(=O)COc2ccccc2C)n(-c2ncnc3c2cnn3-c2cccc(C)c2C)n1 | i
CCNc1ncc(C(=O)N(CC)Cc2cc(Cl)ccc2OC)cn1 | i
Cc1cccc(-n2c(CN3CCN(S(=O)(=O)c4ccc(F)cc4)CC3)nc3cccnc32)c1 | i
Cc1ccsc1CCNC(=O)C1CCCN1c1nnc(N2CCCC2=O)s1 (stereo unspecified) | i
COc1ccc(C(=O)N(Cc2nc3nc(C)cc(C)n3n2)c2cccc(C)c2)cc1 | +
O=C(c1coc(COc2ccccc2F)n1)N1CCS(=O)(=O)CC1 | i
CCc1c(C)nc2ncnn2c1Sc1ccc(NC(=O)Nc2ccc(C)c(F)c2)cc1 | +
Fc1ccc(Nc2nc(NCc3cccnc3)nc3c2cnn3-c2ccccc2)cc1 | i
Cc1ccc(Nc2nc(NCC(C)O)nc3c2cnn3-c2ccccc2)cc1C (stereo unspecified) | i
Cc1ccc(CN2CCCN(CC(=O)Nc3ccc(C)c(C)c3)S2(=O)=O)cc1 | i
COc1ccc(CCn2c(-c3ccc(O)cc3)n[nH]c2=O)cc1 | i
Cc1nnnn1-c1ccc(Cc2n[nH]c(Cc3ccccc3)n2)cc1 | +
CC(C)CN(CC(C)C)c1ncc(NS(=O)(=O)c2ccc(F)cc2)cc1C(=O)O | i
CSc1ccc(CNC(=O)COc2cc(C)nc(-c3ccc(C)cc3)n2)cc1 | i
Cc1nnsc1CN(C)C(=O)c1ncn[nH]1 | i
COCCn1c(CNS(=O)(=O)c2ccc(CC(C)C)cc2)nc2cccnc21 | +
CCC(=O)Nc1cccc(C(=O)NCC[C@@H]2C[C@@H]3C=C[C@H]2C3)c1 | i
